Hit rate of the full screen: of about 5,500 compounds, about 2,000 (36%) were called active. About 18% were inconclusive and are not listed. No stated cut-off is given here; in the data, active means normalized growth mostly below about 0.91 (no sharp cut-off); inconclusive means no clear call, values can overlap the other calls; inactive means mostly above about 0.92. The list shows a part of the results.
Assay: chemical genetic growth profiling, strain panel (AID 1159580);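 further: tested at 20 µM; growth read once vehicle control cultures reached saturation at 30 °C; 1 = growth at the plate median or of vehicle wells; lower values mean less growth of the strain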
Settings: growth OD

Measured: normalized growth

CO[C@H]1[C@H](O)[C@H](O[C@H]2CC[C@]3(C)C4CC[C@]5(C)C(C6=CC(=O)OC6)CC[C@]5(O)C4CC[C@@H]3C2)O[C@@H](C)[C@@H]1O (some centres undefined)
inactive: S. cerevisiae deletion strains, locus YJR043C, strain POL32, hits give low values 1.02 | S. cerevisiae deletion strains, locus YJR075W, strain HOC1, hits give low values 1.02 | S. cerevisiae deletion strains, locus YKL009W, strain mrt4, hits give low values 0.996 | S. cerevisiae deletion strains, locus YKL068W, hits give low values 1 | S. cerevisiae deletion strains, locus YKL085W, strain MDH1 (second series), hits give low values 1.01 | S. cerevisiae deletion strains, locus YKL085W, strain MDH1, hits give low values 1.01 | S. cerevisiae deletion strains, locus YKL160W, strain elf1, hits give low values 0.989 | S. cerevisiae deletion strains, locus YKL190W, strain CNB1, hits give low values 1.01 | S. cerevisiae deletion strains, locus YKR001C, strain vps1, hits give low values 0.992 | S. cerevisiae deletion strains, locus YKR026C, strain gcn3, hits give low values 0.995 | S. cerevisiae deletion strains, locus YKR091W, strain srl3, hits give low values 0.995 | S. cerevisiae deletion strains, locus YLL001W, strain dnm1, hits give low values 0.999 | S. cerevisiae deletion strains, locus YLL026W, hits give low values 1 | S. cerevisiae deletion strains, locus YLL041C, strain sdh2, hits give low values 1.01 | S. cerevisiae deletion strains, locus YLR027C, strain aat2, hits give low values 0.999 | S. cerevisiae deletion strains, locus YLR039C, strain RIC1, hits give low values 1.02 | S. cerevisiae deletion strains, locus YLR058C, strain SHM2, hits give low values 1.02 | S. cerevisiae deletion strains, locus YLR102C, strain apc9, hits give low values 1 | S. cerevisiae deletion strains, locus YLR221C, strain rsa3, hits give low values 1.01 | S. cerevisiae deletion strains, locus YLR258W, strain gsy2, hits give low values 1 | S. cerevisiae deletion strains, locus YLR262C, strain YPT6 (second series), hits give low values 1.01 | S. cerevisiae deletion strains, locus YLR262C, strain YPT6, hits give low values 1.01 | S. cerevisiae deletion strains, locus YLR268W, strain sec22, hits give low values 1.02 | S. cerevisiae deletion strains, locus YLR320W, strain mms22, hits give low values 1.01 | S. cerevisiae deletion strains, locus YLR330W, strain CHS5, hits give low values 1.02 | S. cerevisiae deletion strains, locus YLR342W, strain FKS1 (second series), hits give low values 1.06 | S. cerevisiae deletion strains, locus YLR342W, strain FKS1, hits give low values 1 | S. cerevisiae deletion strains, locus YLR357W, strain rsc2, hits give low values 0.992 | S. cerevisiae deletion strains, locus YLR370C, strain arc18, hits give low values 1 | S. cerevisiae deletion strains, locus YLR371W, strain rom2, hits give low values 1.02 | S. cerevisiae deletion strains, locus YLR384C, strain iki3, hits give low values 0.991 | S. cerevisiae deletion strains, locus YLR418C, strain cdc73, hits give low values 1.03 | S. cerevisiae deletion strains, locus YML016C, strain PPZ1, hits give low values 1.01 | S. cerevisiae deletion strains, locus YML032C, strain rad52, hits give low values 1 | S. cerevisiae deletion strains, locus YML120C, strain ndi1, hits give low values 1.03 | S. cerevisiae deletion strains, locus YML124C, strain tub3, hits give low values 1.01 | S. cerevisiae deletion strains, locus YMR058W, strain fet3, hits give low values 1.02 | S. cerevisiae deletion strains, locus YMR078C, strain ctf18, hits give low values 1.01 | S. cerevisiae deletion strains, locus YMR125W, strain sto1, hits give low values 0.981 | S. cerevisiae deletion strains, locus YMR129W, hits give low values 1.01 | S. cerevisiae deletion strains, locus YMR205C, strain PFK2, hits give low values 1 | S. cerevisiae deletion strains, locus YMR223W, strain ubp8, hits give low values 0.994 | S. cerevisiae deletion strains, locus YMR231W, strain pep5, hits give low values 1 | S. cerevisiae deletion strains, locus YMR263W, strain SAP30, hits give low values 1.01 | S. cerevisiae deletion strains, locus YMR307W, strain GAS1, hits give low values 1.06 | S. cerevisiae deletion strains, locus YNL067W, strain RPL9B, hits give low values 1.02 | S. cerevisiae deletion strains, locus YNL071W, strain lat1, hits give low values 0.996 | S. cerevisiae deletion strains, locus YNL128W, strain TEP1, hits give low values 1.04 | S. cerevisiae deletion strains, locus YNL153C, strain GIM3, hits give low values 1.02 | S. cerevisiae deletion strains, locus YNL209W, strain ssb2, hits give low values 0.985 | S. cerevisiae deletion strains, locus YNL233W, strain BNI4, hits give low values 1.02 | S. cerevisiae deletion strains, locus YNL248C, strain rpa49, hits give low values 0.991 | S. cerevisiae deletion strains, locus YNL250W, strain rad50, hits give low values 1 | S. cerevisiae deletion strains, locus YNL271C, strain bni1, hits give low values 1.01 | S. cerevisiae deletion strains, locus YNL298W, strain CLA4, hits give low values 0.999 | S. cerevisiae deletion strains, locus YNL307C, strain MCK1, hits give low values 1.02 | S. cerevisiae deletion strains, locus YNL322C, strain KRE1 (second series), hits give low values 0.989 | S. cerevisiae deletion strains, locus YNL322C, strain KRE1, hits give low values 1.01 | S. cerevisiae deletion strains, locus YNR049C, strain mso1, hits give low values 1 | S. cerevisiae deletion strains, locus YNR052C, strain pop2, hits give low values 1 | S. cerevisiae deletion strains, locus YOL006C, strain TOP1, hits give low values 1.06 | S. cerevisiae deletion strains, locus YOL012C, strain htz1 1.19 | S. cerevisiae deletion strains, locus YOL147C, strain pex11, hits give low values 1.01 | S. cerevisiae deletion strains, locus YOR001W, strain rrp6, hits give low values 1.02 | S. cerevisiae deletion strains, locus YOR061W, strain CKA2, hits give low values 1.01 | S. cerevisiae deletion strains, locus YOR069W, strain VPS5, hits give low values 1.01 | S. cerevisiae deletion strains, locus YOR070C, strain gyp1, hits give low values 1.01 | S. cerevisiae deletion strains, locus YOR080W, strain dia2, hits give low values 1 | S. cerevisiae deletion strains, locus YOR083W, strain WHI5, hits give low values 0.955 | S. cerevisiae deletion strains, locus YOR106W, strain vam3, hits give low values 0.984 | S. cerevisiae deletion strains, locus YOR136W, strain idh2, hits give low values 1.01 | S. cerevisiae deletion strains, locus YOR144C, strain elg1, hits give low values 1.01 | S. cerevisiae deletion strains, locus YOR184W, strain ser1, hits give low values 1.01 | S. cerevisiae deletion strains, locus YOR265W, strain rbl2, hits give low values 1.01 | S. cerevisiae deletion strains, locus YOR270C, strain vph1, hits give low values 0.97 | S. cerevisiae deletion strains, locus YOR290C, strain snf2, hits give low values 1.01 | S. cerevisiae deletion strains, locus YOR316C, strain cot1, hits give low values 1 | S. cerevisiae deletion strains, locus YPL051W, strain arl3, hits give low values 0.994 | S. cerevisiae deletion strains, locus YPL055C, strain LGE1, hits give low values 1 | S. cerevisiae deletion strains, locus YPL078C, strain atp4, hits give low values 0.989 | S. cerevisiae deletion strains, locus YPL106C, strain sse1, hits give low values 0.959 | S. cerevisiae deletion strains, locus YPL240C, strain hsp82, hits give low values 0.998 | S. cerevisiae deletion strains, locus YPL241C, strain CIN2, hits give low values 1.01 | S. cerevisiae deletion strains, locus YPR119W, strain clb2, hits give low values 0.996 | S. cerevisiae deletion strains, locus YPR141C, strain kar3, hits give low values 1 | S. cerevisiae deletion strains, locus YPR163C, strain tif3, hits give low values 1.01 | S. cerevisiae deletion strains, locus YPR167C, strain met16, hits give low values 0.998 | S. cerevisiae deletion strains, strain wtn01, hits give low values 1 | S. cerevisiae strains, strain wild type, hits give low values 1.02

— PubChem BioAssay AID1159580 (chemical genetic matrix, 2015)
